Data reported in PubChem BioAssay (EPA / NIEHS).
Inconclusive results are not listed. Active and inactive are the calls of the source. The calls were made as follows, unless noted: active = hit-call score of the fitted dose curve at least 0.9, where 1 is the maximum; inactive = score below 0.9.

Columns and labels:
[1] = ATG_NFI_CIS: Attagene CIS-FACTORIAL HepG2 Assay for human Nuclear Factor I (NFI) (AID 2282989); settings: HepG2 cis-regulatory reporter, NFI response element transcription; actives raise or lower the signal
In short: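 Transient MRTU transfection of HepG2 → 24 h chemical dosing → total RNA, oligo(dT) RT → PCR, 6-FAM primer extension, HpaI cut → capillary electrophoresis. Endpoint fitted bidirectionally relative to DMSO.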

[2] = target: Myc proto-oncogene protein (Homo sapiens) (UniProt P01106); assay: ATG_Myc_CIS: Attagene CIS-FACTORIAL HepG2 Assay for human Myelocytomatosis (Myc) Proto-Oncogene Transcription Factor (AID 2282990); settings: HepG2, Attagene cis-reporter transcription factor activity; actives raise or lower the signal
In short: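 Transiently transfected HepG2 cells bearing cis-promoter reporter units for endogenous transcription factors; 24 h exposure. Reporter mRNA measured by RT-PCR, 6-FAM primer extension, HpaI cut and capillary electrophoresis; bidirectional fit relative to DMSO.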

[3] = ATG_NRF2_ARE_CIS: Attagene CIS-FACTORIAL HepG2 Assay for human Nuclear Factor Erythroid 2 Related Factor 2 (NFR2) response to Antioxidant Response Elements (ARE) (AID 2282992); settings: HepG2 Attagene ARE/NRF2 reporter, transcription factor activity; actives raise or lower the signal;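 as to AC50: reporter mRNA level measured by RT-PCR and capillary electrophoresis fluorescence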
In short: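 Transient MRTU transfection of HepG2; 24 h compound exposure; TriZol RNA, RT with oligo(dT), PCR, 6-FAM primer extension, HpaI cut, CE. Bidirectional fit vs DMSO.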

[4] = ATG_Oct_MLP_CIS: Attagene CIS-FACTORIAL HepG2 Assay for human Octamer-Binding Transcription Factor (Oct) (AID 2282993); settings: HepG2 Attagene cis-factorial Oct reporter, mRNA; actives raise or lower the signal
In short: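 Transient MRTU transfection of HepG2 → 24 h compound treatment → RNA isolation, reverse transcription, PCR → 6-FAM primer extension, HpaI digest → capillary electrophoresis. Activity fitted both directions against DMSO.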

[5] = target: Cellular tumor antigen p53 (Homo sapiens) (UniProt P04637); assay: ATG_p53_CIS: Attagene CIS-FACTORIAL HepG2 Assay for human p53 Transcription Factor (AID 2282994); settings: HepG2 p53 cis-element reporter, Attagene mRNA; actives raise or lower the signal
In short: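 HepG2, transient MRTU transfection (cis promoter elements, endogenous TFs); 24 h dosing; RNA isolation, RT-PCR, 6-FAM primer extension, HpaI digest, CE fluorescence; bidirectional fit vs DMSO.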

[6] = target: human Peroxisome Proliferator-activated Receptor delta (PPARd), PPARD (gene 5467) (UniProt Q03181); assay: ATG_PPARd_TRANS: Attagene TRANS-FACTORIAL HepG2 Assay for human Peroxisome Proliferator-activated Receptor delta (PPARd) (AID 2283002; active = hit-call score of the fitted dose curve at least 0.9, where 1 is the maximum)
In short: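 HepG2 cells transiently transfected with GAL4-UAS multiplexed reporter units driven by exogenous chimeric NR-GAL4 proteins; 24 h compound exposure. Reporter mRNA measured by RT-PCR, 6-FAM primer extension, HpaI digestion and capillary electrophoresis; gain of signal fitted relative to DMSO.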

[7] = target: human Retinoic Acid Receptor beta (RARb), RARB (gene 5915) (UniProt P10826); assay: ATG_RARb_TRANS: Attagene TRANS-FACTORIAL HepG2 Assay for human Retinoic Acid Receptor beta (AID 2283004; active = hit-call score of the fitted dose curve at least 0.9, where 1 is the maximum)
In short: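 Induction of reporter mRNA from a chimeric RARb-Gal4 construct was measured by RT-PCR, FAM labelling, HpaI digestion and capillary electrophoresis. Measurements followed 24 h compound treatment of transiently transfected human HepG2 liver cells, with DMSO as baseline.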

[8] = target: Retinoic acid receptor alpha (Homo sapiens) (UniProt P10276); assay: ATG_RARa_TRANS: Attagene TRANS-FACTORIAL HepG2 Assay for human Retinoic Acid Receptor alpha (RARa) (AID 2283005; active = hit-call score of the fitted dose curve at least 0.9, where 1 is the maximum)
In short: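 HepG2 transiently transfected with multiplex GAL4-UAS reporter units including a human RARa–GAL4 chimera; 24 h compound exposure. Reporter mRNA quantified by RT-PCR, 6-FAM labeling and capillary electrophoresis; gain of signal versus DMSO.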

[9] = target: human Retinoic Acid Receptor gamma (RARg), RARG (gene 5916) (UniProt P13631); assay: ATG_RARg_TRANS: Attagene TRANS-FACTORIAL HepG2 Assay for human Retinoic Acid Receptor gamma (RARg) (AID 2283009; active = hit-call score of the fitted dose curve at least 0.9, where 1 is the maximum)
In short: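 HepG2 cells transiently transfected with multiplexed reporter units expressing chimeric RARg-GAL4 and GAL4-UAS-driven reporters; 24 h compound exposure. Reporter mRNA quantified by RT-PCR with fluorescent labelling and capillary electrophoresis; gain-of-signal fitted relative to DMSO baseline.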

[10] = target: human Peroxisome Proliferator-activated Receptor alpha (PPARa), PPARA (gene 5465) (UniProt Q07869); assay: ATG_PPARa_TRANS: Attagene TRANS-FACTORIAL HepG2 Assay for human Peroxisome Proliferator-activated Receptor alpha (PPARa) (AID 2283001; active = hit-call score of the fitted dose curve at least 0.9, where 1 is the maximum;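 as to AC50: potency for gain of reporter signal over DMSO so agonist or activator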)
In short: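 Measures transcriptional activity of an exogenous chimeric PPARa-Gal4 protein in transiently transfected HepG2 cells after 24 h dosing. Reporter mRNA quantified via RT-PCR and capillary electrophoresis; DMSO served as negative control.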

[11] = target: Peroxisome proliferator-activated receptor gamma (Homo sapiens) (UniProt P37231); assay: ATG_PPARg_TRANS: Attagene TRANS-FACTORIAL HepG2 Assay for human Peroxisome Proliferator-activated Receptor-gamma (PPARg) (AID 2283007; active = hit-call score of the fitted dose curve at least 0.9, where 1 is the maximum)
In short: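 Chimeric NR-Gal4 transactivation is measured in transiently transfected HepG2 cells by reporter mRNA induction at 24 h. Detection uses RT-PCR with fluorescent labelling and capillary electrophoresis; DMSO defines baseline.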

[12] = target: Nuclear receptor subfamily 1 group I member 2 (Homo sapiens) (UniProt O75469); assay: ATG_PXR_TRANS: Attagene TRANS-FACTORIAL HepG2 Assay for human Pregnane X Receptor (PXR) (AID 2283008; active = hit-call score of the fitted dose curve at least 0.9, where 1 is the maximum)
In short: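 Read-out is fluorescence of labelled reporter cDNA fragments separated by capillary electrophoresis after RT-PCR and HpaI digestion. Source: HepG2 cells carrying PXR-GAL4/UAS reporter constructs, treated 24 h; activity fitted upward relative to DMSO.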

[13] = ATG_NF_kB_CIS: Attagene CIS-FACTORIAL HepG2 Assay for human Nuclear Factor Kappa B (NF-kB) (AID 2282991); settings: HepG2 Attagene cis-factorial NF-kB reporter mRNA; actives raise or lower the signal
In short: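 DMSO served as negative control and baseline for bidirectional curve fitting. Transiently transfected HepG2 cells were dosed for 24 h, then reporter transcripts were measured by RT-PCR with capillary electrophoresis detection.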

[14] = target: human RAR-related Orphan Receptor beta (RORb), RORB (gene 6096) (UniProt Q92753); assay: ATG_RORb_TRANS: Attagene TRANS-FACTORIAL HepG2 Assay for human RAR-related Orphan Receptor beta (RORb) (AID 2283010; active = hit-call score of the fitted dose curve at least 0.9, where 1 is the maximum)
In short: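 HepG2 cells were transiently transfected with multiplexed GAL4-UAS reporter units expressing chimeric nuclear receptor–GAL4 proteins, then dosed for 24 h. Reporter mRNA was quantified by RT-PCR with fluorescent labelling and capillary electrophoresis; gain of signal was fitted relative to DMSO.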

human Peroxisome Proliferator-activated Receptor alpha (PPARa), PPARA (gene 5465), sequence (Q07869 whole entry, looked up, the tested form may be a part): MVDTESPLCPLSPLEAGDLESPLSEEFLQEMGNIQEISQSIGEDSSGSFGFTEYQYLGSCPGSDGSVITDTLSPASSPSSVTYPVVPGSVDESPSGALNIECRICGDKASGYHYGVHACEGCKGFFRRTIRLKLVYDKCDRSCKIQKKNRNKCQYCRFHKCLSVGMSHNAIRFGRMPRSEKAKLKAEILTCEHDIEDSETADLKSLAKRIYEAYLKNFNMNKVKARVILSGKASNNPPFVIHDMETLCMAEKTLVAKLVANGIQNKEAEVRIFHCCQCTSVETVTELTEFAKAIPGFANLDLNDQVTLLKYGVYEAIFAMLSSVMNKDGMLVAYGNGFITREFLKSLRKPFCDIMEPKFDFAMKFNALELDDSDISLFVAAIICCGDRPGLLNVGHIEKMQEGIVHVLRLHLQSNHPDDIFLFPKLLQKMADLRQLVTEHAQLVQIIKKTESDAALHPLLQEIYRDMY
human Peroxisome Proliferator-activated Receptor delta (PPARd), PPARD (gene 5467), sequence (Q03181 whole entry, looked up, the tested form may be a part): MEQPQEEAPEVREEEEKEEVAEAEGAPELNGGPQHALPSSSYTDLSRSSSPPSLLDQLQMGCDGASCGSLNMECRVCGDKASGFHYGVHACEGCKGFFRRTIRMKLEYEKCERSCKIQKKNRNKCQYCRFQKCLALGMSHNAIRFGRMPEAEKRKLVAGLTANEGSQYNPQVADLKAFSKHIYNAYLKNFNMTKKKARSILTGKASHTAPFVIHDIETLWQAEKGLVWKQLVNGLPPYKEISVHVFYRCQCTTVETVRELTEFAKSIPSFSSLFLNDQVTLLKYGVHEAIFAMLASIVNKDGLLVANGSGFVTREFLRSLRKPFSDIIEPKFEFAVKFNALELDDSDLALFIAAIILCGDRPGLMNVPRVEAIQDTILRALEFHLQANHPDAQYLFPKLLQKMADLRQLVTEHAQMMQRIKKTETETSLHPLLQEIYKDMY
human Retinoic Acid Receptor gamma (RARg), RARG (gene 5916), sequence (P13631 whole entry, looked up, the tested form may be a part): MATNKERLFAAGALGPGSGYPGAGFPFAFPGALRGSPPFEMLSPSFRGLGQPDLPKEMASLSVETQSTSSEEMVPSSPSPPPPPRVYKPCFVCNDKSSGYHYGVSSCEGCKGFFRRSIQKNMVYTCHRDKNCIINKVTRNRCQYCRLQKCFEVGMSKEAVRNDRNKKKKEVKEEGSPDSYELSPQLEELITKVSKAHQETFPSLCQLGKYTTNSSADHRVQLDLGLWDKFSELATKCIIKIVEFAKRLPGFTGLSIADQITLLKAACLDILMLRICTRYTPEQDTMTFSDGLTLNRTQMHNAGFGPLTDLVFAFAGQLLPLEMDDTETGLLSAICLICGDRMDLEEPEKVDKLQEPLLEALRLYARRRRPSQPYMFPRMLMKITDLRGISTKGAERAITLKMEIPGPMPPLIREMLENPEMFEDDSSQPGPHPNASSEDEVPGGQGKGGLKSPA
Nuclear receptor subfamily 1 group I member 2 (Homo sapiens), sequence (O75469 whole entry, looked up, the tested form may be a part): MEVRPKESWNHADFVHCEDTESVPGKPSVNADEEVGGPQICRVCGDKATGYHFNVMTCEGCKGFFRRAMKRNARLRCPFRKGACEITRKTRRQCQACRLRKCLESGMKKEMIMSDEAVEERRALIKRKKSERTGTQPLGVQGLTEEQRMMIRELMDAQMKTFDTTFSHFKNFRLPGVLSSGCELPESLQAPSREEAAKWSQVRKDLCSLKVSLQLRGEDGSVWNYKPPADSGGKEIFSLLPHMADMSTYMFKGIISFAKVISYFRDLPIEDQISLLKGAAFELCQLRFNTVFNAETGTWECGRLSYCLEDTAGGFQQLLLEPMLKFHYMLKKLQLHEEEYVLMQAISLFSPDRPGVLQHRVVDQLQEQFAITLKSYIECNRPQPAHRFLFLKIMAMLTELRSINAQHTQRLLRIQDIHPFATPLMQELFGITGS
Peroxisome proliferator-activated receptor gamma (Homo sapiens), sequence (P37231 whole entry, looked up, the tested form may be a part): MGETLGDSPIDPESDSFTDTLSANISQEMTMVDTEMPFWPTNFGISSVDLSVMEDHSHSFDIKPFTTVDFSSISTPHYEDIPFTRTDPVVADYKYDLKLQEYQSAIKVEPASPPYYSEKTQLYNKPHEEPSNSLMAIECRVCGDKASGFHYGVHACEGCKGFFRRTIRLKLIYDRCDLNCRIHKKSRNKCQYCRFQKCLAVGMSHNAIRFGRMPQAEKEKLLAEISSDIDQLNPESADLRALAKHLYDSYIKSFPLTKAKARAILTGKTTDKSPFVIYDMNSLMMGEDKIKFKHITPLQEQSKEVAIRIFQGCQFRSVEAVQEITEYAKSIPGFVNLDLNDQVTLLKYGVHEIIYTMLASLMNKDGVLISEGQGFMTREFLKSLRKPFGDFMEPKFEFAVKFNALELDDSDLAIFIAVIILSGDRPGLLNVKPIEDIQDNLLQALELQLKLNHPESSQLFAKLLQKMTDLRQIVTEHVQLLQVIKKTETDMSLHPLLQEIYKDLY
Myc proto-oncogene protein (Homo sapiens), sequence (P01106 whole entry, looked up): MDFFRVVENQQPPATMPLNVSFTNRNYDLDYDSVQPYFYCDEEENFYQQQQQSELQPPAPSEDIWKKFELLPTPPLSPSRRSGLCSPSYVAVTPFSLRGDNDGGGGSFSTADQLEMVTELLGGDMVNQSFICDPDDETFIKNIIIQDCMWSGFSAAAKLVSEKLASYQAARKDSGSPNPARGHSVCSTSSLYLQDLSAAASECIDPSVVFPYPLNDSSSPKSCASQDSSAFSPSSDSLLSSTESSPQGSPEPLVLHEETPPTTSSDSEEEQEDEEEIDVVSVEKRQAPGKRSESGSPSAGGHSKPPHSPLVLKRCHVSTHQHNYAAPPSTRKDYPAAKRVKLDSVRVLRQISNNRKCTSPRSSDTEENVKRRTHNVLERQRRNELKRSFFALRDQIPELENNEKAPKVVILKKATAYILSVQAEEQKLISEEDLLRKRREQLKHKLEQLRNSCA
Retinoic acid receptor alpha (Homo sapiens), sequence (P10276 whole entry, looked up, the tested form may be a part): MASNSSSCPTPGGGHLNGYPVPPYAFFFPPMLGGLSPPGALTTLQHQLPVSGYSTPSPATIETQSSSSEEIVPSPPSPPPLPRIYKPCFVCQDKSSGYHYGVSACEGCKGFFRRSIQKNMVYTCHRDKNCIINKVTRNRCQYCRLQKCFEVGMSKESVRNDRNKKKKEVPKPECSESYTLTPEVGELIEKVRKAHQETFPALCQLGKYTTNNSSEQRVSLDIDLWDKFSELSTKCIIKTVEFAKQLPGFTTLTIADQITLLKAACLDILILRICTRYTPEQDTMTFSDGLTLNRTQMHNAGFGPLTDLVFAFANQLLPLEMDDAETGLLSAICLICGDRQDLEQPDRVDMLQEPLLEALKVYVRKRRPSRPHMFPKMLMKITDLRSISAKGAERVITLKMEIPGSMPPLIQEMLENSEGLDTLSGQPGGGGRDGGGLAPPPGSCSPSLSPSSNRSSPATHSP
human Retinoic Acid Receptor beta (RARb), RARB (gene 5915), sequence (P10826 whole entry, looked up, the tested form may be a part): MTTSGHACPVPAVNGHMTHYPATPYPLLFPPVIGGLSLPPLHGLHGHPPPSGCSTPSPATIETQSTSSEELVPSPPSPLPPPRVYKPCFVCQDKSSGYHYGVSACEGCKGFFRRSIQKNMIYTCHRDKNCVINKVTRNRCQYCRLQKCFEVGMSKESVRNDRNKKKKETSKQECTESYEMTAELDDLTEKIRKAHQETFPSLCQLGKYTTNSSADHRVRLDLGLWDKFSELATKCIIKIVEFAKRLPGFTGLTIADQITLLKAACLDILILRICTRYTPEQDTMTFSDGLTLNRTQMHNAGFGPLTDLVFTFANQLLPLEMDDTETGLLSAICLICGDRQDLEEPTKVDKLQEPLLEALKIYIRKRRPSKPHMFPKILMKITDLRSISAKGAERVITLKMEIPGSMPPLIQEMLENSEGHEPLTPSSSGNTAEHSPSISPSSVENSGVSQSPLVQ
Cellular tumor antigen p53 (Homo sapiens), sequence (P04637 whole entry, looked up): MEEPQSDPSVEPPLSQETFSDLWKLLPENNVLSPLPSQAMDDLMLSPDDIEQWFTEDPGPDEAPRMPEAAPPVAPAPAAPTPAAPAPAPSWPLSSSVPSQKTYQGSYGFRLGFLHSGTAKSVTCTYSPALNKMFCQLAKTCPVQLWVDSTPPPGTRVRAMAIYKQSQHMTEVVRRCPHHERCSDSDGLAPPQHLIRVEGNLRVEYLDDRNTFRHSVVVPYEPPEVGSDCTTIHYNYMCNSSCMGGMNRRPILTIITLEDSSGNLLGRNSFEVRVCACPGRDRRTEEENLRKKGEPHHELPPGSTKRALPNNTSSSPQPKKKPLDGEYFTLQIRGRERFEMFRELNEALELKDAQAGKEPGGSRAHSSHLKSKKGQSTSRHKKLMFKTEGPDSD
human RAR-related Orphan Receptor beta (RORb), RORB (gene 6096), sequence (Q92753 whole entry, looked up, the tested form may be a part): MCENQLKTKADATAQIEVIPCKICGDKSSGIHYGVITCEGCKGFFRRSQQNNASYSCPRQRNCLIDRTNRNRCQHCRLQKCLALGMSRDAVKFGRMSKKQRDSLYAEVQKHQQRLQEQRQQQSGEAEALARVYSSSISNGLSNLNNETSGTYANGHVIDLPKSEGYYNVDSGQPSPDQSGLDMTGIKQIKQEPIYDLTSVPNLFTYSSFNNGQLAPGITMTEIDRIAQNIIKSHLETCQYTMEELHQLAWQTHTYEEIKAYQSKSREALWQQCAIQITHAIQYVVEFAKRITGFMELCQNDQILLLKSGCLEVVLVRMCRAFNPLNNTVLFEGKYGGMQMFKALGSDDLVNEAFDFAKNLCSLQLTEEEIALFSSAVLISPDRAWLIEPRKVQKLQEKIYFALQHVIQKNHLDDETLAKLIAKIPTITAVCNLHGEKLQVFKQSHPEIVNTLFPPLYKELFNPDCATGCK

## CNC(=S)NN
[1]
  outcome: inactive
[2]
  outcome: inactive
[3]
  outcome: inactive
[4]
  outcome: inactive
[5]
  outcome: inactive
[6]
  outcome: inactive
[7]
  outcome: inactive
[8]
  outcome: inactive
[9]
  outcome: inactive

## Nc1cccc(C(F)(F)F)c1
[1]
  outcome: inactive
[2]
  outcome: inactive
[3]
  outcome: inactive
[4]
  outcome: inactive
[5]
  outcome: inactive
[10]
  outcome: inactive
[7]
  outcome: inactive
[11]
  outcome: inactive
[12]
  outcome: inactive

## COC(F)(F)C(F)(C(F)(F)F)C(F)(F)F
[1]
  outcome: inactive
[2]
  outcome: inactive
[13]
  outcome: inactive
[5]
  outcome: inactive
[10]
  outcome: inactive
[7]
  outcome: inactive
[14]
  outcome: inactive

## CCOC(=O)N1CCC(=C2c3ccc(Cl)cc3CCc3cccnc32)CC1
[1]
  outcome: inactive
[2]
  outcome: inactive
[13]
  outcome: inactive
[4]
  outcome: inactive
[6]
  outcome: inactive

## CCCCCCCCCCCCCCCC[n+]1ccccc1
[1]
  outcome: inactive
[2]
  AC50: 20 µM (active)
[3]
  outcome: inactive
[4]
  outcome: inactive
[5]
  AC50: 20.4 µM (active)
[10]
  outcome: inactive
[6]
  outcome: inactive
[7]
  outcome: inactive
[8]
  outcome: inactive
[11]
  outcome: inactive
[12]
  outcome: inactive
[9]
  outcome: inactive

## NC(CO)(CO)CO
[1]
  outcome: inactive
[2]
  outcome: inactive
[3]
  outcome: inactive
[4]
  outcome: inactive
[5]
  outcome: inactive
[10]
  outcome: inactive
[7]
  outcome: inactive

## O=S(=O)(O)c1ccc2cc(O)c(S(=O)(=O)O)cc2c1
[1]
  outcome: inactive
[2]
  outcome: inactive
[13]
  AC50: 120 µM (active)
[4]
  outcome: inactive
[5]
  AC50: 182 µM (active)
[6]
  outcome: inactive
[12]
  outcome: inactive

## O=C(c1ccccc1)c1ccc(O)c(O)c1O
[1]
  outcome: inactive
[2]
  outcome: inactive
[3]
  AC50: 61.6 µM (active)
[4]
  outcome: inactive
[5]
  outcome: inactive
[10]
  outcome: inactive
[6]
  outcome: inactive
[8]
  outcome: inactive
[11]
  AC50: 47 µM (active)
[12]
  AC50: 24 µM (active)

## OCCNCc1ccccc1
[1]
  outcome: inactive
[2]
  outcome: inactive
[3]
  outcome: inactive
[4]
  outcome: inactive
[5]
  outcome: inactive
[10]
  outcome: inactive
[6]
  outcome: inactive

## COC(=O)c1ccc2cc(C(=O)OC)ccc2c1
[1]
  outcome: inactive
[2]
  outcome: inactive
[13]
  outcome: inactive
[4]
  outcome: inactive
[5]
  outcome: inactive
[10]
  outcome: inactive
[11]
  AC50: 26.3 µM (active)
[12]
  outcome: inactive
[9]
  outcome: inactive

## Cc1ccc(C(C)c2ccc(C)c(C)c2)cc1C
[1]
  outcome: inactive
[2]
  outcome: inactive
[3]
  AC50: 37.5 µM (active)
[4]
  AC50: 147 µM (active)
[5]
  AC50: 41.9 µM (active)
[10]
  outcome: inactive
[6]
  outcome: inactive
[7]
  outcome: inactive
[11]
  AC50: 30.9 µM (active)
[12]
  AC50: 2.91 µM (active)

## FC(F)=C(F)OC(F)(F)C(F)(F)C(F)(F)F
[1]
  outcome: inactive
[2]
  outcome: inactive
[13]
  outcome: inactive
[4]
  outcome: inactive
[5]
  outcome: inactive
[10]
  outcome: inactive
[6]
  outcome: inactive
[11]
  outcome: inactive
[12]
  outcome: inactive

## Oc1ccc(Cl)cc1Cc1cc(Cl)ccc1O
[1]
  AC50: 5.83 µM (active)
[2]
  outcome: inactive
[13]
  outcome: inactive
[4]
  AC50: 7.99 µM (active)
[10]
  AC50: 6.86 µM (active)
[6]
  outcome: inactive
[11]
  AC50: 4.51 µM (active)
[12]
  AC50: 2.94 µM (active)
